Screening results: PubChem BioAssay, National Center for Advancing Translational Sciences (NCATS)
CtBP-E1A blk: inhibitors of CtBP/E1A interaction | hit rate 0.49% among 340,000 | AlphaScreen GST-E1A/His-CtBP binding, 1536-well; stronger effect = lower value | activity change, % (concentration not given with the values) | AID 651724; in the data active = activity change below about -65%; inconclusive = mostly about -30% to -63%; also: % is scaled to controls: 0 for no effect and ±100 for the full control effect
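Homogeneous bead-based format: GST-tagged E1A captured on glutathione donor beads, His-tagged CtBP on nickel acceptor beads; compounds precede bead addition by 2 h at 37 °C.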
RORg inh: ROR gamma (mouse) transcription inhibition. AID 2551. P51450. Potency, µM (highest dose often 53.6 µM), for the others: top-dose activity change, negative = inhibition, most hits filed as inhibitors. hit rate 5.4% among 310,000. Drosophila S2 Gal4-RORgamma UAS-luciferase reporter, 20 h; also: potency is read from the fitted curve at half-maximal effect; % is scaled to controls: 0 for no effect and ±100 for the full control effect; nearly all actives have a fitted effect of over 60% in size
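Drosophila Schneider cells stably carrying a metallothionein-driven Gal4 DBD–ROR gamma fusion and a UAS-Photinus luciferase reporter were exposed to compound for 1 hr, then induced with copper sulfate (700 uM final) for 20 hr at ambient temperature before luminescence reading.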
CBFb-RUNX1 inh: blocks binding between human CBF-beta and RUNX1. Q01196+Q13951. AlphaScreen CBFb-His/RUNX1-biotin binding, biochemical. Potency, µM (series often up to 59.8 µM), without a hit: top-dose activity, negative = inhibition, actives largely listed as inhibitors. 230,000 tested, under 10 active; also: % of control where 0% means no effect
Target sequence (Q01196 whole entry, looked up): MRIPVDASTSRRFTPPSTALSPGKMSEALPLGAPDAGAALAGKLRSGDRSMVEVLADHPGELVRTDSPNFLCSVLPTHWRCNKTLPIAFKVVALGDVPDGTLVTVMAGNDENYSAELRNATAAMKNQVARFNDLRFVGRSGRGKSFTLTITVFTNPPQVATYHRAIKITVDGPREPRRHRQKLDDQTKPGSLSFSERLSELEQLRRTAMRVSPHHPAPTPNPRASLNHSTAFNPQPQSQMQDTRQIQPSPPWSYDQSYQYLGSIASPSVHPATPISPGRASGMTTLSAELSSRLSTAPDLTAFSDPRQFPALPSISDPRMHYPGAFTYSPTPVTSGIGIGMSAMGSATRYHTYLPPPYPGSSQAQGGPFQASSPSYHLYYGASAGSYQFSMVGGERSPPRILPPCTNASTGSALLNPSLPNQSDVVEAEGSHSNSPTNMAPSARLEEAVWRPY
Target sequence (Q13951 whole entry, looked up): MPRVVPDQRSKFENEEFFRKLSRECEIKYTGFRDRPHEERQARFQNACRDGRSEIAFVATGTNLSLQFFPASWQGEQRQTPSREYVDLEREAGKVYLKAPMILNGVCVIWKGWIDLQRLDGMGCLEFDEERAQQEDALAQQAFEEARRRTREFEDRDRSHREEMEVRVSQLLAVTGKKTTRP
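Interaction loss through any mechanism counts as activity. Pre-formed complex of His-CBF-beta and biotin-RUNX1 (30 nM apiece) is incubated with compound 15 min, then with 50 ng nickel and 50 ng streptavidin beads for 90 min before AlphaScreen detection.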
MBNL1 CUG block: MBNL1-poly(CUG) RNA binding inhibition; Q9NR56; TR-FRET MBNL1-His/biotin-(CUG)12 binding, 665/545 ratio; Potency, µM (doses to about 57.5 µM), for inactives: top-dose activity change, negative = inhibition, most hits filed as inhibitors; hit rate 0.036% among 280,000; AID 2675; active = well fitted inhibition curve with a large enough effect in the signal ratio, with a control signal flat, not every such curve was filed as active; inconclusive = small, poorly fitted or top-dose-only effect, or effect the other way, or a change in a side signal; inactive = no such curve, though single readings can be large or run the other way; the % refers to the signal ratio; also: potency is read from the fitted curve at half-maximal effect; % is scaled to controls: 0 for no effect and ±100 for the full control effect
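Ratiometric TR-FRET (665 over 545 nm, excitation 340 nm) tracks disruption of MBNL1-His/biotin-(CUG)12 complex after 60 min at room temperature, with compounds at 92 nM to 58 uM final.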
Six1-Eya2 inh: Six1/Eya2 interaction inhibition; Q15475+O00167; AlphaScreen GST-Six1/His-Eya2 binding, biochemical; stronger effect = lower value; activity change, % (no concentration beside the values); hit rate 0.56% among 360,000; in the data active = activity change below about -65%; inconclusive = mostly about -30% to -63%; also: % is scaled to controls: 0 for no effect and ±100 for the full control effect
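AlphaScreen luminescence read after one hour at 37 °C in darkness. Pin-transferred compounds met GST-Six1 and His-Eya2 protein (5X stock 250 nM/500 nM) plus glutathione donor and Ni-chelate acceptor beads (5X, 50 ug/mL).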
Gal4-VP16 FLuc: inhibits Gal4-VP16 luciferase reporter, ROR gamma counter-screen | Drosophila S2 Gal4-VP16 UAS-luciferase, luminescence, 20 h | AID 2546 | hit rate 3.5% among 310,000 | Potency, µM (top dose mostly 53.6 µM), for the others: at the top dose activity, negative = inhibition, usual class: inhibitors;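 also: Gal4-VP16 expression switched on by copper sulfate through the metallothionein promoter; potency is read from the fitted curve at half-maximal effect; % is scaled to controls: 0 for no effect and ±100 for the full control effect; nearly all actives have a fitted effect of over 50% in size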
Starred values were filed as active, the others as inactive; ? = inconclusive; nt = no result given; [ ] = dose if it differs, or a comment. An excerpt weighted towards active compounds, which were near 5.5% of everything screened. Unless noted, calls follow the shape of the dose curve; as a rule, active = well fitted curve in the direction sought with a large enough effect; inconclusive = small, poorly fitted or top-dose-only effect, or another doubt; inactive = no such curve, though single readings can be large; an effect the other way counts as inactive or inconclusive.

SMILES | CtBP-E1A blk | RORg inh | CBFb-RUNX1 inh | MBNL1 CUG block | Six1-Eya2 inh | Gal4-VP16 FLuc
NC(=O)CC(NC(=O)c1ccccc1)c1ccc(N2CCN(c3ccc(F)cc3)CC2)c([N+](=O)[O-])c1 (centres undefined) | -22 | 13% | nt | 16% | 1 | 22µM*
CC(/C=C/c1ccccc1)=N\NC(=O)c1cc(C)nc2ccccc12 | -8 | 14µM* | 1% | nt | -1 | ?
Cc1ccnc(NC(=O)Nc2ccc(F)cc2)c1 | 1 | ? | 6% | -2% | -6 | -14%
CCCCCC/C(C)=C1/SC(=S)NC1=O | -11 | 16µM* | -6% | 17% | -19 | -19%
CNC(=S)N/N=C/C1=CCC2CC1C2(C)C (centres undefined) | 3 | 1.3µM* | -4% | 15% | 3 | 2.5µM*
COCCn1c(=S)[nH]c2cc(C(=O)N3CCCC(C)C3)ccc2c1=O (centres undefined) | 3 | ? | nt | 2% | -5 | ?
COc1cccc(/C=N/n2c(C3CCCCC3)n[nH]c2=S)c1OC | -6 | 3.2µM* | nt | 6% | -5 | 7.1µM*
CC(C)(C)c1nnc(NC(=S)Nc2ccccc2)s1 | 1 | 0.28µM* | -5% | -1% | -14 | 0.89µM*
Cc1ccccc1C(=O)NC(=S)N(C)C1CCCCC1 | 2 | ? | nt | -12% | -2 | 2.8µM*
COC(=O)C/C=C\[C@@H](C)[C@@H](/C=N\O[C@@H](C)CN1CCCc2nc(C)c(C)cc21)OC | nt | -5%[10 µM] | 9%[13.1 µM] | nt | nt | 6%[10 µM]
COC(=O)C[C@H]1C[C@@H]2c3cc(NS(=O)(=O)c4cccc(OC)c4)ccc3O[C@@H]2[C@@H](CO)O1 | -2 | nt | nt | nt | 0 | nt
CCC(=O)NC(=S)Nc1ccc(NC(=O)c2cc3ccccc3o2)c(OC)c1 | 1 | 4.5µM* | -3% | 6% | -1 | ?
O=C(CSc1ccccc1F)NCC(c1ccco1)N1CCCCC1 (centres undefined) | 5 | nt | nt | nt | -3 | nt
Brc1cc2c(cc1/C=N/Nc1nc(N3CCCCC3)nc(N3CCCCC3)n1)OCO2 | nt | 1.8µM* | -2% | 6% | nt | -6%
CN(c1ccccc1)S(=O)(=O)c1ccc(C(=O)Nc2nnc(C3CC3)o2)cc1 | nt | 0.32µM* | -8% | 0% | 7 | 1µM*
O=C(CC(Nc1ccc(Cl)cc1)C(=O)O)c1ccccc1 (centres undefined) | 0 | 5µM* | 7% | 4% | -1 | 5µM*
CCn1c(-c2c[nH]c3ccccc23)n[nH]c1=S | 15 | ? | -1% | 0% | -3 | -10%
COc1ccc(NC(=S)N(Cc2ccc(N(C)C)cc2)Cc2ccco2)cc1 | -21 | 13µM* | 3% | nt | ? | 20µM*
Cn1c(=S)c2[nH]c(SCCN3CCCC3)nc2n(C)c1=O | nt | 1µM* | 2% | ? | -13 | ?
Cc1ccccc1-n1sc2cc(F)ccc2c1=O | -16 | 3.2µM* | -5% | -29% | -1 | 2.8µM*
COc1c(/C=N/NC(=O)c2ccncc2)c(CCN(C)C(C)=O)cc2c1OCO2 | 0 | 4% | 9% | -1% | -1 | 1%
C=CCN1C(=O)c2ccccc2Sc2ccc(C(=O)NCC(OC)OC)cc21 | 5 | 2% | nt | -9% | 3 | 0%
Cc1ccsc1C(=O)N1CCC1(C)C(=O)NCc1cccnc1 (centres undefined) | 2 | nt | nt | nt | 1 | nt
C[C@H](CO)N1C[C@H](C)[C@H](CN(C)S(=O)(=O)c2ccc(F)cc2)OCc2cnnn2CCCC1=O | 5 | nt | nt | nt | 5 | nt
O=c1[nH]c(=O)c2[nH]c(=O)[nH]c2[nH]1 | nt | 36% | nt | nt | nt | 7%
COCCNC(=O)/C(C#N)=C/c1ccc(O)cc1 | 4 | 10% | 14% | ? | 4 | ?
CCc1ccccc1NC(=O)CN(C1CCCCC1)S(C)(=O)=O | 2 | -13% | nt | -1% | -8 | -1%
N=c1c2c(ncn1CCCO)Oc1c(ccc3ccccc13)C2c1ccccc1 (centres undefined) | nt | 18µM* | -3% | -1% | 17 | ?
CN1CCN(C2CN(Cc3ccc([N+](=O)[O-])cc3)S(=O)(=O)C2)CC1 (centres undefined) | 4 | nt | nt | nt | -1 | nt
